An excerpt weighted towards active compounds, which were near 3% of everything screened.
C8 TRAIL sens: sensitizes caspase-8 expressing cells to TRAIL. inhibition (viability loss, TRAIL sensitization), % at 10 µM. actives 1% (n = 360,000). NB7+C8 cells + TRAIL, ATPlite viability luminescence;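 active = compounds causing at least 50% loss of cell viability in the single-dose screen, relative to plate controls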
SENP8 block-1: inhibitors of human SENP8 protease; Q96LD8; purified SENP8, Z-RLRGG-aminoluciferin cleavage, luminescence; inhibition, % at 10 µM; actives 1.2% (n = 330,000); in the data active = inhibition above about 50%
SENP7 inh: SENP7 protease inhibition. recombinant SENP7, Z-RLRGG-aminoluciferin luminescence, 40 min. inhibition, % at 5 µM. actives 1.5% (n = 330,000);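 active = inhibition above about 50% at the single test dose, limit read from the data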
SENP6 inh: blocks the human protease SENP6 | actives 1.8% (n = 330,000) | Q9GZR1 | inhibition, % at 10 µM | Recombinant SENP6 catalytic domain, aminoluciferin luminescence;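 active = inhibition above about 50% at the single tested dose, limit read from the data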
Target sequence (Q9GZR1 628-1112 limits assumed): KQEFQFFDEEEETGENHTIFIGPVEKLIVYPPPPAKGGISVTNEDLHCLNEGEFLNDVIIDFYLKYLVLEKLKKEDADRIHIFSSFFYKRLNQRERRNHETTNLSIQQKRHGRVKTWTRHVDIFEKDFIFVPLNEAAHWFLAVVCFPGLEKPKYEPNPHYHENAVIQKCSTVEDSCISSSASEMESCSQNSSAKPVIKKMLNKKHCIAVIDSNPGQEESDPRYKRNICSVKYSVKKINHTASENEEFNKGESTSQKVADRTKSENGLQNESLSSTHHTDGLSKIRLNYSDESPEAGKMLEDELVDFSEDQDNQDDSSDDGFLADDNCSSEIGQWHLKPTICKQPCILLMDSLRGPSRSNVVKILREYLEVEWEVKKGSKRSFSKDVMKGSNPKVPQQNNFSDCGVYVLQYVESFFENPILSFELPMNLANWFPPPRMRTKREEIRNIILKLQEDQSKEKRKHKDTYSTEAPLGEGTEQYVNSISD
SENP8 block-2: inhibitors of human SENP8 protease; recombinant SENP8, Nedd8 substrate fluorescence; Q96LD8; actives 0.64% (n = 360,000); inhibition, % at 20 µM; in the data active = inhibition mostly above about 40%, no sharp cut-off; inactive = mostly below about 27%
PPC-1+TRAIL kill: kills PPC-1 cancer cells in the presence of TRAIL | actives 0.41% (n = 220,000) | PPC-1 cells + TRAIL, ATPLite viability luminescence | cell killing (% activity), % at 4 µM or 5 µM;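 active = cell killing above 50% in the first pass at 4 µM, then a duplicate retest at 5 µM averaging 50% or more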
SENP8 confirm: human SENP8 inhibition, confirmed; shares compounds with SENP7 inh; Recombinant SENP8, Z-RLRGG-aminoluciferin luminescence, 60 min; inhibition, % at 12.5 µM; actives 40% (n = 6,200); AID 488912;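 active = mean inhibition across replicates above about 50%, limit read from the data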
SENP6 conf: confirmation of human SENP6 protease inhibitors | recombinant SENP6, Z-RLRGG-aminoluciferin luminescence | actives 58% (n = 6,200) | inhibition, % at 12.5 µM | shares compounds with SENP7 inh
SENP7 conf: confirmation of human SENP7 protease inhibitors; shares compounds with SENP7 inh; recombinant SENP7, Z-RLRGG-aminoluciferin luminescence, 40 min; inhibition, % at 12.5 µM; actives 69% (n = 6,200); AID 488917
Casp3 select: caspase-3 inhibition (SENP selectivity assay). inhibition, % at 12.5 µM. shares compounds with SENP7 inh. AID 488918. purified caspase-3, Z-DEVD-aminoluciferin luminescence, 60 min. actives 60% (n = 6,200);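 active = mean inhibition above about 50%, limit read from the data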
SENP luc ctr: counter-screen for SENP inhibitors: luminescence interference; shares compounds with SENP7 inh; Pre-incubated SENP8/Z-RLRGG-aminoluciferin, luciferase luminescence interference; AID 488919; actives 39% (n = 6,200); inhibition, % at 12.5 µM;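 active = mean inhibition above about 50% when retested at one dose, limit read from the data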
Each line names hits and unclear results; the compound was inactive in the other large screens (follow-up assays come after a bar, where shown).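 The calls were made as follows, unless noted: active = mean inhibition above about 50% in the one-dose retest (limit read from the data); inactive = the rest.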

O=C(Nc1ccc(NC(=O)c2ccco2)nc1)c1cccc(F)c1	none (no result: PPC-1+TRAIL kill)
COC(=O)c1ccc(N/C=C/C(=O)c2ccccc2)cc1	C8 TRAIL sens 55, SENP8 block-1 75, SENP7 inh 96, SENP6 inh 90 (no result: PPC-1+TRAIL kill) | SENP8 confirm inactive | SENP6 conf inactive | SENP7 conf inactive | Casp3 select inactive | SENP luc ctr inactive
COc1ccc(OC)c(-n2nnnc2SCC(=O)Nc2ccc(C(=O)N3CCCCC3)cc2)c1	SENP7 inh 57.2 | SENP8 confirm inactive | SENP6 conf inactive | SENP7 conf inactive | Casp3 select inactive | SENP luc ctr inactive
COc1ncccc1-c1nnn(-c2ccccc2Br)n1	none (no result: PPC-1+TRAIL kill)
COc1cc(/C=N/NC(=O)c2cncc(Br)c2)cc([N+](=O)[O-])c1O	SENP8 block-1 66, SENP7 inh 72, SENP6 inh 83 | SENP8 confirm 84 | SENP6 conf 80 | SENP7 conf 96 | Casp3 select 84 | SENP luc ctr 61
O=C(NC(=S)Nc1cccc(CO)c1)c1ccc(-c2ccccc2)cc1	SENP6 inh 56 | SENP8 confirm inactive | SENP6 conf inactive | SENP7 conf inactive | Casp3 select inactive | SENP luc ctr inactive
N#Cc1c(NC(=S)NC(=O)c2ccccc2)sc2c1CCC2	none
Cc1ccc(CNC(=O)[C@H]2O[C@@H](n3cnc4c(N)ncnc43)[C@H](O)[C@@H]2O)o1	none (no result: SENP8 block-1, SENP7 inh, SENP6 inh, PPC-1+TRAIL kill)
COc1ccc(C(=O)C2CCCN(C(=O)c3ccc4nccnc4c3)C2)c(C)c1 (centres undefined)	SENP6 inh 57.3 (no result: PPC-1+TRAIL kill) | SENP8 confirm inactive | SENP6 conf inactive | SENP7 conf inactive | Casp3 select inactive | SENP luc ctr inactive
CCCCCCCc1ccc(-c2ccc(O)cc2)nc1	none
Cc1cc(O)c(-c2cc(C(=O)Nc3cccnc3)[nH]n2)cc1C	SENP7 inh 71 | SENP8 confirm inactive | SENP6 conf inactive | SENP7 conf 66 | Casp3 select inactive | SENP luc ctr inactive
O=C(Nc1nnc(SCc2cccnc2)s1)C1CC(=O)N(c2ccc(F)cc2)C1 (centres undefined)	none (no result: PPC-1+TRAIL kill)
COc1ccc2nc(-c3ccccn3)[nH]c2c1	SENP8 block-1 59, SENP7 inh 82, SENP6 inh 77 (no result: PPC-1+TRAIL kill) | SENP8 confirm 78 | SENP6 conf 73 | SENP7 conf 93 | Casp3 select 89 | SENP luc ctr 73
Cc1ccc(C)c(SCC(=O)Nc2ccc(C)c(S(=O)(=O)N3CCOCC3)c2)c1	none (no result: PPC-1+TRAIL kill)
O=c1c2c([nH]c3ccccc13)CCCCC2	SENP6 inh 82.4 | SENP8 confirm inactive | SENP6 conf inactive | SENP7 conf inactive | Casp3 select inactive | SENP luc ctr inactive
CCCCOc1ncnc2c1[nH]c1ccc(OC)cc12	SENP7 inh 77 (no result: C8 TRAIL sens, SENP8 block-2) | SENP8 confirm inactive | SENP6 conf inactive | SENP7 conf inactive | Casp3 select inactive | SENP luc ctr inactive
CC(=O)Nc1nc(-c2ccc3c(c2)OCO3)cs1	SENP6 inh 52 | SENP8 confirm inactive | SENP6 conf inactive | SENP7 conf 56 | Casp3 select 52 | SENP luc ctr inactive
Cc1ccnc2nc(C(=O)Nc3ccc4c(c3)OCO4)nn12	SENP8 block-1 57.3, SENP6 inh 67.0 | SENP8 confirm inactive | SENP6 conf 63.4 | SENP7 conf 53.3 | Casp3 select 90.5 | SENP luc ctr inactive
O=C(COc1ccc(Cl)cc1Cl)N1CCNC1=O	none (no result: PPC-1+TRAIL kill)
O=C(Cc1coc2ccc3ccccc3c12)N1CCc2ccccc21	none
CCNc1nc(NC(C)(C)C)nc(N2CCCC2)n1	none
COC(=O)c1ccccc1N/C=C/C(=O)c1ccc(Br)cc1	SENP7 inh 53, SENP6 inh 66 | SENP8 confirm inactive | SENP6 conf inactive | SENP7 conf inactive | Casp3 select inactive | SENP luc ctr inactive
Cc1ccc(C)c(NC(=O)c2ccc3ccccc3n2)c1	SENP8 block-1 91, SENP7 inh 97, SENP6 inh 97 | SENP8 confirm 82 | SENP6 conf inactive | SENP7 conf inactive | Casp3 select 67 | SENP luc ctr inactive
CC(O/N=C\c1ccccc1O)C(=O)Nc1ccccc1C(=O)N1CCOCC1 (centres undefined)	none
Nc1c(-c2cccs2)cnc2c(-c3ccc(F)cc3)cnn12	C8 TRAIL sens 61, SENP7 inh 69, SENP6 inh 50 (no result: PPC-1+TRAIL kill) | SENP8 confirm inactive | SENP6 conf inactive | SENP7 conf inactive | Casp3 select inactive | SENP luc ctr inactive
O=c1/c(=C\c2ccc3c(c2)OCO3)sc2n1CCCN=2	SENP8 block-1 55, SENP7 inh 69, SENP6 inh 78 | SENP8 confirm inactive | SENP6 conf inactive | SENP7 conf 61 | Casp3 select inactive | SENP luc ctr inactive
CN(C)c1ccc(N/C=C/C(=O)c2ccc(F)cc2)cc1	SENP8 block-1 94, SENP7 inh 100, SENP6 inh 98 | SENP8 confirm inactive | SENP6 conf 61 | SENP7 conf inactive | Casp3 select 71 | SENP luc ctr inactive
Cc1ccc(NC(=O)c2oc3ccccc3c2C)nc1	SENP6 inh 55 (no result: PPC-1+TRAIL kill) | SENP8 confirm inactive | SENP6 conf inactive | SENP7 conf 70 | Casp3 select inactive | SENP luc ctr inactive
O=C(Nc1cccc2nsnc12)c1cccnc1	none
O=P(c1ccccc1)(c1ccccc1)C(O)c1ccc(Br)cc1 (centres undefined)	none (no result: PPC-1+TRAIL kill)
O=C(Nc1cccc(F)c1)C1CCCN(S(=O)(=O)c2cccc3cccnc23)C1 (centres undefined)	none (no result: PPC-1+TRAIL kill)
Cc1c(C(=O)Nc2nnc(C(F)(F)F)s2)oc2ccccc12	SENP7 inh 62 | SENP8 confirm 53 | SENP6 conf 54 | SENP7 conf 60 | Casp3 select 59 | SENP luc ctr inactive

Screening data: PubChem BioAssay, Sanford-Burnham Center for Chemical Genomics
